# IL-1B inflam inh: qHTS for Inhibitors of Inflammasome Signaling: IL-1-beta AlphaLISA Primary Screen | THP-1 LPS/ATP IL-1B secretion, AlphaLISA, 16 h; active compounds read low | activity change, % at 57.5 µM | hit rate 4.7% among 360,000 | AID 743279, 2014; in the data active = activity change below about -50%; inconclusive = mostly about -30% to -49%
#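 THP-1 cells pretreated 1 hr with compounds (up to 57.5 uM final), then stimulated with LPS (250 ng/mL final) plus ATP (1.25 mM final); secreted IL-1B measured by AlphaLISA after 16 hr, decreased signal indicating inhibition.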
# DT40 TDP1 no CPT: qHTS for Inhibitors of human tyrosyl-DNA phosphodiesterase 1 (TDP1): qHTS in cells in absence of CPT; DT40 Tdp1-/- hTDP1 cells, no CPT, ATP luminescence, 48 h; Potency, µM (doses to about 46.2 µM), for inactives: at the highest dose activity change, negative = growth inhibition, hits mostly inhibitors; hit rate 15% among 420,000; AID 686978, 2013; also: potency is read from the fitted curve at half-maximal effect; nearly all actives have a fitted effect of over 55% in size
#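 Readout: luminescence from CellTiter-Glo after 30 min in the dark at RT. Cells: DT40 Tdp1-/- with stable hTDP1, 400/well. Exposure: compounds alone, ≥48 hr, 37 °C.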
# HT1080 IDH1KD tx: qHTS for induction of synthetic lethality in tumor cells producing 2HG: qHTS for the HT-1080-IDH1KD cell line; HT-1080 IDH1 knockdown viability, ATP luminescence, 48 h; Potency, µM (top dose mostly 46.1 µM), for the others: top-dose activity, negative = toxicity, most hits filed as cytotoxic; hit rate 2% among 360,000;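 also: potency is read from the fitted curve at half-maximal effect; 0% = DMSO wells and -100% = cell-free medium wells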
#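 % activity derives from luminescence (CellTiter-Glo), normalised to DMSO and no-cell wells. HT-1080-IDH1KD cells, 750/well, had 48 h compound exposure at 37 °C.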
# HT1080NT lethal: qHTS for induction of synthetic lethality in tumor cells producing 2HG: qHTS for the HT-1080-NT fibrosarcoma cell line. HT-1080-NT fibrosarcoma viability, CellTiter-Glo ATP luminescence, 48 h. Potency, µM (series often up to 46.1 µM), for inactives: top-dose activity, negative = less viability, usual class: cytotoxic. hit rate 1.6% among 360,000;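 also: NT is the 2HG producing partner of a matched IDH1 knockdown line; potency is read from the fitted curve at half-maximal effect; 0% = DMSO-treated cells and -100% = media-only wells without cells; nearly all actives have a fitted effect of over 55% in size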
#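 Read-out is CellTiter-Glo luminescence after 10 minutes at room temperature, following 48 hours' compound treatment of HT-1080-NT cells (750 cells/well, RPMI, 5% FBS, 37 degrees C).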
# DT40 TDP1 CPT: qHTS for Inhibitors of human tyrosyl-DNA phosphodiesterase 1 (TDP1): qHTS in cells in presence of CPT; chicken DT40 Tdp1-/-;hTDP1 cells + 20 nM CPT, ATP luminescence, 48 h; Potency, µM (highest dose often 46.2 µM), without a hit: at the highest dose activity change, negative = growth inhibition, hits mostly inhibitors; hit rate 12% among 420,000; AID 686979, 2013; also: potency is read from the fitted curve at half-maximal effect; nearly all actives have a fitted effect of over 55% in size
#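 Chicken DT40 Tdp1-/- cells stably complemented with human TDP1 were seeded at 400 cells/well in medium containing 20 nM camptothecin, exposed to pin-transferred compounds, and grown at 37 °C for at least 48 hr. Viability was read as ATP luminescence.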
# Starred values were filed as active, the others as inactive; ? = inconclusive; / = no result shown; [ ] = another dose, or the depositor's remark. Hits are enriched below; roughly 19% of the tested compounds scored in any of these assays. Unless noted, calls follow the shape of the dose curve; as a rule, active = well fitted curve in the direction sought with a large enough effect; inconclusive = small, poorly fitted or top-dose-only effect, or another doubt; inactive = no such curve, though single readings can be large; an effect the other way counts as inactive or inconclusive. Unless noted, % is scaled to controls: 0 for no effect and ±100 for the full control effect.
SMILES,IL-1B inflam inh,DT40 TDP1 no CPT,HT1080 IDH1KD tx,HT1080NT lethal,DT40 TDP1 CPT
CC(=O)OCC1(C)CN(c2ccccc2)NC1=O (configuration not stated),24,?,23µM*,?,21µM*
N/C(=N\OC(=O)/C=C/c1ccccc1Cl)c1ccncc1,-56*,0%,-6%,1%,-3%
COc1cc(CN(C(=O)c2ccc(OC(C)C)cc2)c2ccccn2)cc(OC)c1OC,/,4.1µM*,/,/,2.3µM*
O=C(O)C1CN(C(=O)c2cccc(Br)c2)C1,6,5%,23%,7%,1%
CC(=O)Nc1cc(C(F)(F)F)ccc1N1CCOCC1,17,-9%,1%,9%,-16%
CCCNC(=O)c1ccc2c(c1)N=C(CCC)c1ccccc1S2,/,0.73µM*,/,/,1.2µM*
CCOC(=O)c1ncn2c1[C@@H]1CCNC1C(=O)c1cc(OC)ccc1-2 (some centres not stated),-3,?,-1%,21%,?
CC(c1ccco1)N(C(=O)COc1ccc(Cl)cc1)c1ccccn1 (configuration not stated),-9,?,2%,8%,?
COc1ccc(CNCc2cc(C)c(OC)cc2C)c(OC)c1,-63*,12µM*,?,?,15µM*
COc1cc(/C=C2\C(C)=C(C#N)c3nc(N)c(C#N)c(C)c32)ccc1OCC(=O)O,0,?,0%,12%,23µM*
COc1ccc(C)cc1NS(=O)(=O)c1ccc(NC(=O)CN(c2cc([N+](=O)[O-])ccc2C)S(C)(=O)=O)cc1,-23,15µM*,?,?,9.2µM*
CCCCNC(=O)c1nc(-c2ccncc2)oc1-c1ccccc1,-13,?,4%,?,?
O=C(NCc1ccc2c(c1)OCO2)c1ccc2c(c1)N(Cc1c(F)cccc1Cl)C(=O)CS2,4,23µM*,-11%,-8%,?
CC12C(=O)N(Cc3ccco3)C(=O)C1C1c3ccccc3C2c2ccccc21 (configuration not stated),-5,23µM*,-20%,-19%,?
CCCS(=O)(=O)c1ncc(Cl)c(C(=O)Nc2c(C(=O)Nc3ccccc3)oc3ccccc23)n1,/,2.6µM*,/,/,2.1µM*
Cc1ccc(-c2nn(-c3ccc(F)cc3)cc2C(=O)NC2CCC(O)CC2)cc1 (configuration not stated),-8,-7%,7%,-2%,-2%
Cc1ccc(Nc2ccc(N3CCN(c4ccc([N+](=O)[O-])cc4)CC3)nn2)cc1,-13,6%,8%,20%,13%
COc1ccc(NC2CCCN(C(=O)CSc3ccccn3)C2)cc1OC (configuration not stated),34,-1%,1%,-3%,-21%
CSCCC(NC(=O)c1ccccc1Cl)C(=O)N1CCN(c2ccccn2)CC1 (configuration not stated),0,-2%,-1%,11%,-8%
COCc1cc(C)nc(SCC(=O)Nc2ccccc2C)c1C#N,-2,5.8µM*,-12%,-4%,7.3µM*
CC(=O)Nc1ccccc1C(=O)C(=O)Nc1cccc(Br)c1,-1,18µM*,-22%,-24%,-28%
CC(C)(C)N1CC(C(=O)O)CC1=O (configuration not stated),8,-12%,5%,20%,16%
COc1ccc(S(=O)(=O)N2CCC(C(=O)NCCc3c[nH]c4ccccc34)CC2)cc1,5,0%,9%,3%,?
O=C(c1cccc(Cl)c1)N1CCC(=O)N(C(COCc2ccccc2)Cc2ccccc2)CC1 (configuration not stated),-5,?,-4%,-15%,?
CCc1cc2c(N=Nc3c(O)[nH]c4ccccc34)ncnc2s1,12,21µM*,-1%,-16%,18µM*

# Compound activity (PubChem)
